Screening results from PubChem.
An excerpt weighted towards active compounds, which were near 2.4% of everything screened.
NRP1-CendR mod: NRP-1/CendR interaction modulation; inhibition, % at 25 µM; FAM-RPARPAR peptide binding to NRP-1, fluorescence polarization; O14786; actives 0.85% (n = 360,000); AID 602438;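 active = inhibition or corrected inhibition above about 18%, plus a signal ratio from 0.5 to 1.5, limit read from the data, passing the limit was not always enough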
A3G deaminase: APOBEC3G (human) deaminase inhibition; recombinant A3G, ssDNA deamination FAM/TAMRA fluorescence; inhibition, % at 20 µM; Q9HC16; actives 0.28% (n = 330,000);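 active = inhibition of at least 40% at 20 µM, with no more than 30% in the related APOBEC3A deaminase screen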;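 note: plate controls were DMSO wells with A3G for no effect and wells lacking A3G enzyme for full effect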
Target sequence (Q9HC16 whole entry, looked up): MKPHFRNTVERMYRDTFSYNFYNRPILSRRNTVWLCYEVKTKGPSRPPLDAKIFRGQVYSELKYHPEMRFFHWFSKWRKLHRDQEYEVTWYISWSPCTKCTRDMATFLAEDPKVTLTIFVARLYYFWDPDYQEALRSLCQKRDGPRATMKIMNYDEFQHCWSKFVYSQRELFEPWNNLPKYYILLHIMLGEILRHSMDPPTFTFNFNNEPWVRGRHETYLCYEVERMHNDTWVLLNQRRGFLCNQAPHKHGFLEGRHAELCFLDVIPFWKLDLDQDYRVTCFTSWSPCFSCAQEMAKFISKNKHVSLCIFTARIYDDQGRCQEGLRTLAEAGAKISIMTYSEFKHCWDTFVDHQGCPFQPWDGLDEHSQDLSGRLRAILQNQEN
APOBEC3A inh: inhibitors of human APOBEC3A DNA deaminase | actives 0.41% (n = 330,000) | P31941 | recombinant A3A, FAM/TAMRA ssDNA deamination fluorescence | inhibition, % at 20 µM;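 active = at least 40% inhibition at 20 µM here, with at most 30% in a related deaminase screen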;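 note: plate controls were A3A with DMSO for no effect and wells lacking A3A enzyme for full effect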
Target sequence (P31941 whole entry, looked up): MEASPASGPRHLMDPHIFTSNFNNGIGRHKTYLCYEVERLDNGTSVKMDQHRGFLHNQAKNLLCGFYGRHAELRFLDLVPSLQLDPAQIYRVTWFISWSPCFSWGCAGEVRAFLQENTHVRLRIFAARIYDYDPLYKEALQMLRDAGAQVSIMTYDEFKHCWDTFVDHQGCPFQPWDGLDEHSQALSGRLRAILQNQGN
ADAM17 inh: inhibits human ADAM17; P78536; recombinant ADAM17, EDANS/DABCYL FRET peptide cleavage; inhibition, % at 6.95 µM; actives 0.83% (n = 370,000);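 active = inhibition above the mean of compounds lying between control limits plus 3 SD, set per campaign, cut at about 8.5% in these data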;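 note: 0% = DMSO-only wells as the low control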
ADAM10 inh: ADAM10 inhibition, QFRET primary screen | O14672 | recombinant ADAM10, EDANS/DABCYL FRET peptide cleavage, 3 h | inhibition, % at 7 µM | actives 0.62% (n = 370,000) | AID 720582;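 active = inhibition above a per-campaign cutoff equal to the mean of compounds falling between control-based bounds plus 3 SD, cut at about 20% in these data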;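 note: 0% = DMSO wells while the 100% control is not disclosed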
The depositor's hits bear a star; · = no result given.

SMILES | NRP1-CendR mod | A3G deaminase | APOBEC3A inh | ADAM17 inh | ADAM10 inh
O=C(NCc1nnnn1-c1ccc(Cl)cc1)C1CC(=O)N(c2ccc(F)cc2)C1 (stereo not given) | -8 | · | · | -2 | -9
NS(=O)(=O)c1ccc(N/N=C/c2cn(-c3ccccc3)nc2-c2cccs2)cc1 | 30* | -11 | -5 | -14 | -38
Cc1cc(C)c2c(N)c(C(=O)NC3CCCC3)sc2n1 | 5 | 3 | 0 | -71 | -182
CCOC(=O)C1=C(C)N(CCCC(=O)O)C(=O)NC1c1ccc(OC)cc1 (stereo not given) | 26* | -6 | 0 | 3 | -7
CCOC(=O)N1CCN(C(=O)C[C@@H]2C[C@]3(C(=O)OCC)CCC4=C3N(CCC4)C2=O)CC1 | · | · | · | -8 | -4
N#Cc1ccc(CSc2nc(N)cc(N)n2)cc1 | -3 | -7 | -4 | -2 | 0
S=C(NN=C(c1ccccc1)c1ccccn1)N(Cc1ccccn1)Cc1ccccn1 | -4 | · | · | 72* | 78*
O=C(Nc1ccc(F)cc1)OCc1cn(Cc2ccccc2C(F)(F)F)nn1 | · | · | · | 7 | 7
CCCCN(C)C(=O)CSc1nnc(-c2cc(OC)c(OC)c(OC)c2)o1 | · | · | · | 4 | 0
Cc1cc(C)c2sc(NNC(=O)c3ccc(S(=O)(=O)N4CCc5ccccc5C4)cc3)nc2c1 | 7 | 5 | 4 | 11* | 11
O=C1[C@H]2[C@@H](c3ccc(C(F)(F)F)cc3)N[C@]3(CCCN(Cc4ccccc4)C3=O)[C@H]2C(=O)N1Cc1ccccc1 | -7 | · | · | 3 | 11
CCCCn1nnnc1C(c1cc2ccccc2o1)N1CCCCC1 (stereo not given) | -11 | · | · | -4 | -9
COCCNC(=O)CN1CCCCCC1 | 26* | -2 | -1 | 1 | 3
CC(=O)Nc1ccc2c(c1)-c1ccc(F)cc1C2 | 17 | · | · | 1 | -3
Oc1cc2c(cc1O)[C@H]1c3ccc(O)c(O)c3OC[C@@]1(O)C2 | 17 | 59* | -2 | -2 | -1
C[C@@H]1CN([C@H](C)CO)C(=O)CCCn2nncc2CO[C@@H]1CN(C)C(=O)Nc1ccccc1 | · | · | · | -5 | -1
COc1ccc(OC)c(/C=C/C(=O)OCC(=O)NCc2ccccc2)c1 | 32* | 3 | 2 | -47 | -143
CCOC(=O)c1c(NC(=O)C2C3C=CC(C3)C2C(=O)O)sc2c1CCC(CC)C2 (stereo not given) | -2 | -6 | -5 | 5 | 0
C#CCNC(=O)C[C@H]1C[C@@]2(C(=O)OC)C(=C[C@H](C(C)(C)C)O[C@@H]2C)N(CCC2=CCCCC2)C1=O | · | · | · | -2 | -9
Cc1ccc(NC(=O)Cc2ccc(F)cc2)c(S(=O)(=O)N2CCOCC2)c1 | · | · | · | -2 | -4
O=C(O)c1ccc(CSC2CCCCC2)cc1 | 22* | -4 | 0 | 0 | -5
Cc1cc(NS(=O)(=O)c2ccc(NC(=O)CSc3nnc(-c4ccco4)n3-c3ccc(Cl)cc3)cc2)nc(C)n1 | · | · | · | -1 | -5
Cc1ccc(Cn2cc(CN3[C@H](C)COc4cc(Br)ccc4S3(=O)=O)nn2)cc1 | · | · | · | -2 | 5
COc1cc(/C=C(\C#N)C(=O)NCc2ccccc2)ccc1OCc1ccc(C(=O)O)cc1 | -6 | 0 | -2 | -16 | -13
O=C(NN1C(=O)C2C(c3ccccc3)C=CC(c3ccccc3)C2C1=O)c1ccccc1 (stereo not given) | -5 | -9 | -2 | 6 | 13
SMILES | NRP1-CendR mod | A3G deaminase | APOBEC3A inh | ADAM17 inh | ADAM10 inh
O=C1C(NS(=O)(=O)c2cccs2)=C(N2CCN(c3cccc(Cl)c3)CC2)C(=O)c2ccccc21 | 40* | 4 | -2 | -6 | 1
CCSc1n[nH]c(=O)n1C | · | · | · | -6 | -7
CNC(=S)Nc1ccc(N2CCCC2)c(S(=O)(=O)Nc2ccc(OC)cc2)c1 | 42* | 2 | 1 | -10 | -39
CCOc1ccc(S(=O)(=O)N2CCN(C(=O)c3sccc3C)CC2)cc1 | 27* | -6 | -3 | -3 | 1
C=CC[C@@H](CC(=O)N[C@@H](CO)Cc1ccccc1)C(=O)N[C@@H](COC(=O)[C@H](CC=C)CC(=O)OC(C)(C)C)Cc1c[nH]c2ccccc12 | -5 | -6 | 0 | 6 | 8
O=C(O)CCSc1nnc(COc2cccc3cccnc23)n1-c1ccccc1 | 26* | -1 | 0 | -3 | -2
COc1ccc(N2C(=O)c3n[nH]c(C(C)C)c3C2c2ccc(C)cc2)cc1 (stereo not given) | · | · | · | -3 | -8
COc1cc(-c2nnc(SCC(=O)NN=Cc3c[nH]c4ccccc34)n2-c2ccccc2)cc(OC)c1OC | · | · | · | 6 | 9
CCOC(=O)CC[C@@H]1CC[C@]2(CCCN(Cc3nccs3)C2)O1 | · | · | · | 4 | -7
COc1cccc(C2c3c(ncn(-c4ccccc4)c3=N)Oc3ccc4ccccc4c32)c1OC (stereo not given) | · | · | · | -2 | -3
CN(CC(=O)Nc1cccc(F)c1)CC(=O)Nc1cccc(S(=O)(=O)N2CCCCC2)c1 | 16 | 4 | 3 | 2 | -2
COc1ccc(-c2c(-c3ccccc3OC)oc3ccccc23)cn1 | 27* | -8 | -3 | -6 | -51
CCCOc1nccc2c1n(C)c(=O)n2C | · | · | · | 0 | -4
Cc1ccsc1/C=N/n1c(-c2ccccc2)n[nH]c1=S | -1 | 32 | -2 | 2 | -4
Cc1ccc(NCc2nnc(SCC(=O)c3ccccc3)n2Cc2ccco2)c(C)c1 | -28 | -3 | 2 | 0 | 29*
Cc1nc2ccc(NC(=O)[C@H](C)N3C(=O)C4CC=CCC4C3=O)cc2s1 (stereo not given in full) | 19* | -9 | -3 | -5 | 1
Cc1ccccc1N=C(N)Nc1ccccc1C | 37* | 3 | 4 | 0 | -5
CC(C)c1cc(C(C)C)c(S(=O)(=O)N2CCC(C(=O)NCc3cccs3)CC2)c(C(C)C)c1 | · | · | · | -1 | 4
C=CCC[C@@H](CCCCC)OC(=O)/C=C/[C@H](O)[C@@H](O)C[C@@H](O)CC=C | 10 | · | · | 3 | 1
COC(=O)C[C@@H]1C[C@H]2c3cc(NC(=O)Nc4ccccc4F)ccc3O[C@H]2[C@@H](CO)O1 | · | · | · | -4 | -7
COCc1cc(N2CCN(C(=O)OC(C)(C)C)C[C@H]2C)ccc1N1CCN(Cc2ccccc2)[C@@H](C)C1 | · | · | · | -5 | -6
Cc1ccc(S(=O)(=O)c2ccc([N+](=O)[O-])cn2)cc1 | 6 | -5 | 0 | 0 | 7
N#Cc1c2ccc(O)cc2n2ccccc12 | 31* | -3 | -3 | -92 | -255
COc1ccc(CN2CCN(C(=O)c3ccc(S(=O)(=O)NCc4ccco4)cc3)CC2)cc1F | 30* | -11 | -5 | -5 | -4
Cc1ccc(NS(=O)(=O)c2cc(NC(=O)c3ccc4c(c3)NC(=O)CS4)ccc2C)c(C)c1 | -11 | 36 | -4 | 10* | 26*
Cc1ccc(S(=O)(=O)N(C)C)cc1NC(=O)COC(=O)c1ccc2c(c1)OCO2 | 37* | -1 | 1 | 0 | 8
Oc1c(Cl)cc(Cl)c2cccnc12 | 0 | · | · | 1 | 6
Nc1cc(-c2ccccc2)nn1Cc1ccccc1 | 41* | -11 | -5 | -5 | -1
CC1=C(C(=O)N2CCOCC2)CC(CC(=O)NCCc2ccccn2)C(=O)N1Cc1ccccc1 (stereo not given) | 26* | · | · | 3 | -2
S=c1[nH]c(-c2ccccc2)cn1/N=C/c1cccs1 | 3 | 3 | -2 | -11 | -32
